# Data published in PubChem BioAssay (NCATS).
# Inconclusive results are not listed. Entries that show only a call come without a potency. A number with no mark means an inactive call. The source made the active and inactive calls. Calls come from the whole dose curve; as a rule, active = well fitted cell-killing curve with a large enough effect; inconclusive = small, poorly fitted or top-dose-only effect, or effect the other way; inactive = flat fitted curve, though single readings scatter. Where a SMILES comes first, the peptide text is derived from it. [ ]: non-standard residue; d: D form. ξ: configuration not given here. ξPhe(βξ-Me) = CC(c1ccccc1)C(N)C(=O)O; ξLac(3-iPr) = CC(C)CC(O)C(=O)O; NMeV = CN[CH](C(=O)O)C(C)C; GABA = NCCCC(=O)O; βAla = NCCC(=O)O
# Test system: HeLa
# Experiment: Primary qHTS to identify gynecologic anti-cancer compounds using libraries of approved drugs and bioactive compounds (AID 1345084); note: nearly all actives have a fitted effect of over 55% in size
# Details: Gynecologic cancer cell panel viability, ATPlite luminescence, 48 h; series mostly up to 57.5 µM
# Outline: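 In this quantitative HTS, cell killing is estimated from loss of ATP-dependent luciferase light. Cells see five compound concentrations over a 48 h exposure.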
# Potency is the fitted concentration of half-maximal effect.
Compound,Potency,"activity change, negative = cytotoxicity"
Nc1nc(Nc2ccc(S(N)(=O)=O)cc2)n(C(=S)Nc2c(F)cccc2F)n1,15.8 µM (active),–
CS(=O)(=O)c1ccc(-c2nnc(/C=C/c3nnc(-c4ccc(C#N)cc4)o3)n2-c2ccccc2Cl)nc1,inactive,–
Cc1ccc(-c2ccc3c(ccc4sc5c(c43)NC[C@@H](C)NC5=O)n2)cn1,inactive,–
C[C@@H]1O[C@@H](O[C@H]2[C@H](O)[C@@H](O[C@@H]3O[C@H](CO)[C@@H](O)[C@H](O[C@@H]4O[C@H](CO)[C@@H](O)[C@H](O)[C@H]4O)[C@H]3O)[C@H](O[C@H]3CC[C@@]4(C)C(=CC[C@@H]5C4CC[C@@]4(C)C5C[C@@H]5OC6(CC[C@@](C)(CO[C@@H]7O[C@H](CO)[C@@H](O)[C@H](O)[C@H]7O)O6)[C@@H](C)[C@@H]54)C3)O[C@@H]2CO)[C@H](O)[C@H](O)[C@H]1OC1OC(CO)C(O)C(O)C1O (stereo not given in full),–,-0.928% [at 6.55 µM]
CC(C)[C@H]1CC[C@@]2(O)COC(=O)[C@H]2[C@@H]1/C=C(\CO)C(=O)O,inactive,–
FC(F)(F)c1cc(-c2ncn(/C=C\c3nnco3)n2)cc(C(F)(F)F)c1,inactive,–
CC(C)NCC(C(=O)N1CCN(c2ncnc3c2C(C)CC3O)CC1)c1ccc(Cl)cc1 (stereo not given),inactive,–
O=C1NC(=O)C(c2cn3c4c(cccc24)CCC3)C1c1c[nH]c2ccccc12 (stereo not given),3.16 µM (active),–
CC1C(OC(=O)c2ccccc2)C(O)C2C(C(=O)O)=COC(OC3OC(CO)C(O)C(O)C3O)C12 (stereo not given),inactive,–
CC(C)(C)CCN1C[C@@H]2C(CNC(=O)c3cc(Cl)cc(Cl)c3)[C@@H]2C1 (stereo not given in full),inactive,–
O=C(CN1C(=O)C2(CCCC2)NCC1c1cc(F)cc(F)c1)Nc1ccc2c(c1)CC1(C2)C(=O)Nc2ncccc21 (stereo not given),inactive,–
N[C@H]1Cc2ccccc2N(O)C1=O,inactive,–
COc1cc(OC)cc(C(=O)Nc2ccc(Cl)c(-c3nc4ccc(N(C)C)cc4[nH]3)c2)c1,inactive,–
CCC(CC)C(=O)Nc1sc2c(c1C#N)CCC(C(C)(C)CC)C2 (stereo not given),inactive,–
CC1(C)CC2C(C1)C(C)(O)C13CC1(COC3=O)C2O (stereo not given),inactive,–
NC(=O)c1cccc(-c2cc(OC(=O)NC3CCCCC3)ccc2O)c1,inactive,–
CC1=C(CCC(C)CC(=O)O)[C@@]2(C)CCCC(C)(C)C2CC1=O (stereo not given in full),inactive,–
Cc1c[nH]c2nccc(Oc3c(F)cc(Nc4cc(Cl)nc(N)n4)cc3F)c12,7.94 µM (active),–
CCOC(=O)c1cc(C#N)c(N2CCC(C(=O)NS(=O)(=O)Cc3ccccc3)CC2)nc1C,inactive,–
COc1cc(O)cc(C)c1C(=O)O[C@H]1[C@@H](OC(C)=O)[C@H](n2ccc(=O)[nH]c2=O)O[C@@H]1CO,inactive,–

Compound,Potency,"activity change, negative = cytotoxicity"
C=C[C@]1(C)C=C2CCC3C(C)(CCC[C@@]3(C)C(=O)O)C2CC1 (stereo not given in full),inactive,–
C[C@@H]1O[C@@H](O[C@H]2[C@H](O)[C@@H](C(=O)O)O[C@@H](O[C@H]3CC[C@@]4(C)C(CC[C@]5(C)C4CC=C4C6CC(C)(C)CC[C@]6(C(=O)O)CC[C@]45C)C3(C)C)[C@@H]2O[C@@H]2OC[C@@H](O)[C@H](O)[C@H]2O)[C@H](O)[C@H](O)[C@H]1O (stereo not given in full),–,10.5% [at 11.6 µM]
CC(=O)OC/C=C(\C)C(CC1C(C)=C(OC(C)=O)C(=O)C2C(C)(C)C(O)CCC12C)OC(C)=O (stereo not given),inactive,–
CC1NC(=O)CCCNC(=O)C(Cc2c[nH]c3ccccc23)NC(=O)C(C)NC(=O)C(C(C)C)NC(=O)C(C(C)c2ccccc2)NC(=O)C(C(C)C)NC1=O (stereo not drawn) (cyclo([GABA]AV[ξPhe(βξ-Me)]VAW); configuration not given here),inactive,–
C/C=C(\C)C(=O)O[C@@H]1CC2[C@@H](CC=C3C[C@@H](O[C@H]4C[C@H](OC)[C@H](O[C@H]5C[C@H](OC)[C@H](O[C@@H]6O[C@H](C)[C@@H](O[C@H]7C[C@H](OC)[C@H](O[C@@H]8O[C@H](CO)[C@@H](O)[C@H](O)[C@H]8O)[C@@H](C)O7)[C@H](OC)[C@H]6O)[C@@H](C)O5)[C@@H](C)O4)CC[C@@]32C)[C@@]2(O)CC[C@H](C(C)=O)[C@@]12C (stereo not given in full),–,-0.318% [at 6.55 µM]
COc1c(/C=C/C(C)(C)O)ccc2c1C(=O)OCc1cc(C)cc(O)c1O2,inactive,–
CCOCc1cc(OC)c(-c2ccc(C[C@H](NC(=O)c3c(F)cccc3F)C(=O)O)cc2)c(OC)c1,inactive,–
Cc1nc([C@](C)(O)CO)sc1-c1cnc(N)c(O[C@H](C)c2cc(F)ccc2-n2nccn2)c1,8.91 µM (active),–
OC[C@H]1O[C@@H](O[C@H]2[C@H](OCc3ccccc3)O[C@H](CO[C@@H]3OC[C@@H](O)[C@H](O)[C@H]3O)[C@@H](O)[C@@H]2O)[C@H](O)[C@@H](O)[C@@H]1O,inactive,–
CC1(C)C[C@H](O)C[C@@]2(C)OC(=O)C=C12,inactive,–
C=C(C(=O)O)C1CC2=C(C)CCCC2(C)C[C@@H]1O (stereo not given in full),inactive,–
CC[C@@](C)(Nc1ccnc(-c2c[nH]c3ncccc23)n1)C(=O)NCC(F)(F)F,inactive,–
COc1ccc(-c2c(-c3cc(C(=O)O)ccn3)ncn2C)cc1,inactive,–
Cc1nc(C)c(-c2ccc(C3CCC(CC(=O)O)CC3)cc2)nc1C(N)=O (stereo not given),inactive,–
CC(C)CC1OC(=O)C2CCCN2C(=O)CCNC(=O)C(Cc2ccccc2)NC(=O)C(C(C)C)N(C)C(=O)C(C(C)C)N(C)C1=O (stereo not given) (cyclo([ξLac(3-iPr)][NMeV][NMeV]F[βAla]P); configuration not given here),inactive,–
C=C1C(O)C[C@@H]2C(C(=O)O)=CO[C@@H](O[C@@H]3O[C@H](CO)[C@@H](O)[C@H](O)[C@H]3OC(=O)c3ccc(O)cc3)[C@H]12 (stereo not given in full),inactive,–
CC(O)CCC1C(CO[C@@H]2O[C@H](CO)[C@@H](O)[C@H](O)[C@H]2O)CC(O)CC1(C)C (stereo not given in full),inactive,–
CC1=C2C(O)C(=O)OC(c3ccoc3)C2(C)CCC1O (stereo not given),inactive,–
O=C(Nc1ccccc1-c1cn2c(CN3CCNCC3)csc2n1)c1ccc2ccccc2n1,inactive,–
COC(=O)CC(C)(O)CC(=O)OCc1ccc(O[C@@H]2O[C@H](CO)[C@@H](O)[C@H](O)[C@H]2O)cc1 (stereo not given in full),inactive,–
